Laboratory results published in PubChem BioAssay AID588742 (Southern Research Specialized Biocontainment Screening …, 2011).
The campaign covered roughly 1,800 compounds. About 410 (23%) were called active. The rule behind the calls is not given here. Not all results are given here. Measured potencies and affinities stand elsewhere.

Assay: viability of Vero cells under compound – cytotoxicity control for flavivirus capping enzyme inhibitors (AID 588742)
Details: cytotoxicity counter-screen; series mostly up to 40 µM
In the case of `Nc1cc2nsnc2cc1Br`, the outcome is reported as “inactive”.
With `COc1cccc(/C=C2\Oc3cc(OCC(=O)N4Cc5ccccc5C[C@H]4C(=O)O)ccc3C2=O)c1` the outcome was “inactive”.
In the case of `O=C(N/N=C/c1ccc(N2CCOCC2)o1)c1cccc([N+](=O)[O-])c1`, the outcome is reported as “inactive”.
With `O=C(O)c1ccc(-n2nc(C(F)(F)F)c3c2-c2ccoc2CC3)cc1` the outcome was “inactive”.
With `O=C(Nc1ccccc1C(=O)O)c1cccc(C(=O)Nc2ccccc2C(=O)O)c1` the outcome was “inactive”.
With `O=C(Nc1cc(C(=O)Nc2ccccc2C(=O)O)cc(C(=O)Nc2ccccc2C(=O)O)c1)c1ccccc1` the outcome was “inactive”.
In the case of `O=C(O)c1ccccc1-c1ccccc1C(=O)Nc1ccc2c(c1)C(=O)c1ccccc1-2`, the outcome is reported as “inactive”.
With `O=C(NNc1cc(Br)c(O)c(Br)c1)c1ccccc1` the outcome was “inactive”.
With `O=C(O)CCN1C(=O)/C(=C\c2cccc(OCc3ccccc3)c2)SC1=S` the outcome was “inactive”.
For `O=c1c(C(c2ccc(O)cc2)c2c(O)nc3n(c2=O)CCS3)c(O)nc2n1CCS2`, the outcome was “inactive”.
For `O=C1CC(=Nc2ccc([N+](=O)[O-])cc2)NN1c1c(Cl)cc(Cl)cc1Cl`, the outcome was “inactive”.
For `CCOC(=O)Cc1cc(=O)c2c(=O)n(-c3ccccc3)[nH]c2[nH]1`, the outcome was “inactive”.
In the case of `CCC1(C)Cc2c(C#N)c(N)sc(=S)c2CO1` (stereo not given), the outcome is reported as “inactive”.
For `CC(=O)/C(=N/Nc1ccccc1)Sc1nnc(CCc2ccccc2)n1-c1ccccc1`, the outcome was “inactive”.
With `CCc1nnc(NC(=O)CCC(=O)N2CCN(c3ccccn3)CC2)s1` the outcome was “inactive”.
For `CCc1nnc(NS(=O)(=O)c2ccc(NC(=S)NC(=O)/C=C/c3ccc(F)cc3)cc2)s1`, the outcome was “inactive”.
With `CCOC(=O)Nc1sc(NS(=O)(=O)c2ccccc2)nc1C` the outcome was “inactive”.
With `CCc1nnc(NS(=O)(=O)c2ccc(NC(=S)NC(=O)/C=C/c3ccc(C(C)C)cc3)cc2)s1` the outcome was “inactive”.
With `CCC(=O)Nc1ccc2nc3c(=O)[nH]c(=S)[nH]c3nc2c1` the outcome was “inactive”.
With `C=CCOc1ccc(/C=C2\SC(=S)N(NS(=O)(=O)c3ccc(C)cc3)C2=O)cc1` the outcome was “inactive”.
In the case of `O=C(CNc1cccc2ccccc12)N/N=C/c1ccc(C(=O)O)cc1`, the outcome is reported as “inactive”.
For `CCC1(c2ccccc2)NC(=S)N(c2cccc(C)c2C)N1` (stereo not given), the outcome was “inactive”.
With `O=C(O)/C=C/C(=O)c1ccc2c(c1)NC(=O)CO2` the outcome was “inactive”.
With `COc1cc(/C=C2/SC(=S)N(CC(=O)O)C2=O)ccc1OC(=O)c1cccs1` the outcome was “inactive”.
For `CC(C)C(=O)OC1CCS(=O)(=O)c2sccc21` (stereo not given), the outcome was “inactive”.
In the case of `CCCc1nc(C)c2c(=O)[nH]c(-c3cc(S(=O)(=O)N4CCN(CC)CC4)ccc3OCC)nn12`, the outcome is reported as “inactive”.
For `COc1cccc(CNc2ccc(N3CCCCC3)cc2)c1OC`, the outcome was “inactive”.
In the case of `CCOc1c(Br)cc(CNc2ccc(N3CCN(C(C)=O)CC3)cc2)cc1OC`, the outcome is reported as “inactive”.
In the case of `Cc1nn(-c2ccccc2)c(Cl)c1/C=C1\SC(=S)N(CCCCCC(=O)O)C1=O`, the outcome is reported as “inactive”.
With `CCOC(=O)c1c(C)oc2c1cc(NS(=O)(=O)c1ccc(C(=O)O)cc1)c1ccccc12` the outcome was “inactive”.
For `COC(=O)c1c(C)oc2c1cc(NS(=O)(=O)c1ccc(C(=O)O)cc1)c1ccccc12`, the outcome was “inactive”.
In the case of `CC(=O)Nc1ccc(NS(=O)(=O)c2ccccc2)c2ccccc12`, the outcome is reported as “inactive”.
For `CCOc1cc(NS(=O)(=O)c2ccccc2)c(OCC)cc1NC(=O)c1ccco1`, the outcome was “inactive”.
For `COc1ccccc1/C=C1/C(=O)ON=C1C`, the outcome was “inactive”.
In the case of `Cc1ccc(N2C(=O)c3ccccc3C2C(=O)c2ccc(O)cc2O)cc1` (stereo not given), the outcome is reported as “inactive”.
With `CC1=C(C#N)c2nc(N)c(C#N)c(C)c2/C1=C\c1ccc(OCC(=O)O)c(Cl)c1` the outcome was “inactive”.
In the case of `NC(=S)c1cc2cc(Br)ccc2oc1=O`, the outcome is reported as “inactive”.
With `CC(=O)C(=Cc1cc(C)n(-c2ccccc2)c1C)C(C)=O` the outcome was “inactive”.
For `CCN(CCCNc1cc2c(c(N)c1S(=O)(=O)O)C(=O)c1ccccc1C2=O)c1ccccc1`, the outcome was “inactive”.
In the case of `CCC(=O)Nc1cc(C(=O)O)ccc1Sc1ccc(C)cc1`, the outcome is reported as “inactive”.
In the case of `CCOC(=O)Cc1csc(NC(=O)NC2(C(F)(F)F)Oc3ccccc3O2)n1`, the outcome is reported as “inactive”.
With `O=C(O)CCCN1C(=O)/C(=C\c2ccco2)SC1=S` the outcome was “inactive”.
With `O=C(O)CCCN1C(=O)/C(=C/C=C/c2ccco2)SC1=S` the outcome was “inactive”.
For `O=S(=O)([O-])CCC[n+]1c(SCCCS(=O)(=O)O)sc2ccc(Cl)cc21`, the outcome was “inactive”.
For `O=C(O)COc1ccccc1/C=N/Nc1ccc(S(=O)(=O)Nc2ccc(Cl)cc2)cc1[N+](=O)[O-]`, the outcome was “inactive”.
With `N#C/C(=C\c1ccccc1)C(=O)NNS(=O)(=O)c1cccc([N+](=O)[O-])c1` the outcome was “inactive”.
With `O=C(NNS(=O)(=O)c1ccc([N+](=O)[O-])cc1)c1ccc2ccccc2c1O` the outcome was “inactive”.
In the case of `O=C(O)CSc1c(O)c2ccccc2[nH]c1=O`, the outcome is reported as “inactive”.
With `O=C(O)c1ccccc1NS(=O)(=O)c1cccc(NS(=O)(=O)c2cc(Br)ccc2Br)c1` the outcome was “inactive”.
For `O=S(=O)(Nc1ccc(O)c2ccccc12)c1ccc(F)cc1`, the outcome was “inactive”.
In the case of `CCc1ccc(S(=O)(=O)Nc2ccc(O)c3ccccc23)cc1`, the outcome is reported as “inactive”.
In the case of `O=C(O)CSc1nc(-c2ccc(Cl)cc2)nc2c1oc1ccccc12`, the outcome is reported as “inactive”.
With `Cc1nnc(SCC2=C(C(=O)O)N3C(=O)C(NC(=O)c4cccc(F)c4F)C3SC2)s1` (stereo not given) the outcome was “inactive”.
In the case of `CC1(OC(=O)CCc2ccccc2)C(=O)C=C2C=C(c3ccc(C#N)cc3)N(Cc3ccccc3)C=C2C1=O` (stereo not given), the outcome is reported as “inactive”.
With `O=C1NN(c2cccc(Br)c2)C(=O)/C1=C/c1ccc(-c2cc([N+](=O)[O-])ccc2O)o1` the outcome was “inactive”.
For `Cc1ccc([C@@H]2CC=C(C(=O)O)[C@H](c3ccc(Br)cc3)N2S(=O)(=O)c2ccccc2C)cc1`, the outcome was “inactive”.
For `CCCc1cc(=O)oc2c(CN3CCCC3)c(O)c(Cl)cc12`, the outcome was “inactive”.
With `Cc1ccc(CSc2nnc3c(n2)OC2(Nc4ccccc4-3)C(=O)Nc3ccc(F)cc32)cc1` (stereo not given) the outcome was “inactive”.
In the case of `CCN(CCCNC(=O)CCc1nc(-c2ccc(OC)cc2)no1)c1cccc(C)c1`, the outcome is reported as “inactive”.
With `CCN(CC)c1ccc(C2C3CCCCC3(O)CCN2CC(=O)N2CCCCC2)cc1` (stereo not given) the outcome was “inactive”.
In the case of `CCN(/N=C/c1ccc(N(C)C)cc1)c1nc2ccccc2[nH]1`, the outcome is reported as “inactive”.
For `COc1ccccc1NS(=O)(=O)c1ccc(N/N=C/c2ccccc2OCC(=O)O)c([N+](=O)[O-])c1`, the outcome was “inactive”.
In the case of `O=C1NN(c2cccc(Br)c2)C(=O)/C1=C\c1ccccc1`, the outcome is reported as “inactive”.
In the case of `N#CC1C(=O)c2ccccc2C1c1ccccc1` (stereo not given), the outcome is reported as “inactive”.
With `CCCCCCn1c(=O)c(-c2ccccc2)c(O)c2ccccc21` the outcome was “inactive”.
With `CCOc1ccc(/C=C/c2[nH]c(=O)[nH]c(=O)c2[N+](=O)[O-])cc1` the outcome was “inactive”.
For `COc1ccc(S(=O)(=O)CC(=O)c2cc3cc(Br)ccc3oc2=O)cc1`, the outcome was “inactive”.
For `COc1ccc(OC)c(/C=C2\SC(=S)N(NS(=O)(=O)c3ccc(C)cc3)C2=O)c1`, the outcome was “inactive”.
With `O=C(CC(Nc1ccccc1Cl)C(=O)O)c1ccccc1` (stereo not given) the outcome was “inactive”.
For `CCCOC(=O)c1c(NC(=O)C2C3C=CC(C3)C2C(=O)O)sc2c1CCC(C)C2` (stereo not given), the outcome was “inactive”.
With `N#CCC(=O)N/N=C/c1ccc(OCC(=O)Nc2ccc(F)cc2)cc1` the outcome was “inactive”.
In the case of `COC(=O)C1=C(C(=O)OC)C(c2ccccc2O)c2sc(=O)[nH]c2S1` (stereo not given), the outcome is reported as “inactive”.
With `O=c1[nH]c(/C=C\c2ccc(O)c(O)c2)nc(O)c1[N+](=O)[O-]` the outcome was “inactive”.
In the case of `Cc1c(N2C(=O)/C(=C3\C(=O)N(CC(=O)O)c4ccccc43)SC2=S)c(=O)n(-c2ccccc2)n1C`, the outcome is reported as “inactive”.
With `Cc1c(N=C2C=C(Br)C(=O)C(Br)=C2)c(=O)n(-c2ccccc2)n1C` the outcome was “inactive”.
In the case of `COc1ccccc1/C=C1\SC(=S)N(NS(=O)(=O)c2ccccc2)C1=O`, the outcome is reported as “inactive”.
For `COc1ccc(S(=O)(=O)Nc2cc3c4c(c2)C(C)C(=O)N4CCC3)cc1OC` (stereo not given), the outcome was “inactive”.
With `CC(=O)N1CCN(c2ccc(NCc3cccc(C)c3)cc2)CC1` the outcome was “inactive”.
For `N#C/C(=C\c1ccc(C#N)cc1)C(=O)c1ccccc1`, the outcome was “inactive”.
With `O=C1C(=NO)CCc2ccccc21` the outcome was “inactive”.
For `O=C1c2ccccc2C(=O)c2c1cccc2N(CCO)CCO`, the outcome was “inactive”.
With `CCn1c2ccccc2c2cc(NC(=O)c3ccc(Br)o3)ccc21` the outcome was “inactive”.
In the case of `CCCCCCSc1nc(O)c(C2OC(=O)c3c2ccc(OC)c3OC)c(=O)n1-c1ccccc1` (stereo not given), the outcome is reported as “inactive”.
With `c1cc2c(cc1NC1CCCCCC1)OCO2` the outcome was “inactive”.
For `O=C(O)c1[nH]c2ccccc2c1C(c1cc(Cl)cc([N+](=O)[O-])c1O)c1c(C(=O)O)[nH]c2ccccc12`, the outcome was “inactive”.
For `O=C(O)c1cc(N/N=C/c2ccc(-c3ccccc3)cc2)ccc1Cl`, the outcome was “inactive”.
With `O=C(O)CN1C(=O)/C(=C\c2cc([N+](=O)[O-])ccc2OCc2ccccc2Cl)SC1=S` the outcome was “inactive”.
For `O=C(O)CCCN1C(=O)/C(=C\c2ccccc2OCc2ccccc2)SC1=S`, the outcome was “inactive”.
With `O=C(O)CN1C(=O)/C(=C\c2ccccc2OCc2ccccc2)SC1=S` the outcome was “inactive”.
In the case of `O=C(O)CN1C(=O)/C(=C\c2ccccc2OCc2ccc(Cl)cc2)SC1=S`, the outcome is reported as “inactive”.
With `CC1=C/C(=C(\c2cc(C)c(O)c(Br)c2)c2ccccc2S(=O)(=O)O)C=C(Br)C1=O` the outcome was “inactive”.
For `Cc1ccc(S(=O)(=O)N2CCC(C(=O)OC(C)C(=O)NC3CCCCC3C)CC2)cc1C` (stereo not given), the outcome was “inactive”.
With `CN(C)c1ccc2cc(S(=O)(=O)O)cc(O)c2c1` the outcome was “inactive”.
In the case of `Cc1nc2ccccc2c2oc(C(=O)Nc3ccc4c(c3)OCCO4)cc12`, the outcome is reported as “inactive”.
For `Nc1nn2c(-c3ccccc3)cc(=O)[nH]c2c1N=Nc1ccc(O)cc1`, the outcome was “inactive”.
With `O=[N+]([O-])c1ccc(S(=O)(=O)Nc2nc(-c3ccccc3)cs2)cc1` the outcome was “inactive”.
In the case of `Cc1cc([N+](=O)[O-])ccc1N1C(=O)c2ccc(C(=O)Nc3ccccc3C(=O)O)cc2C1=O`, the outcome is reported as “inactive”.
With `O=C(O)c1ccc(N=N/C(=N\Nc2ccc(C(=O)O)cc2)c2ccccc2)cc1` the outcome was “inactive”.
In the case of `O=C(O)CN1C(=O)/C(=C2\C(=O)N(Cc3ccccc3Cl)c3ccccc32)SC1=S`, the outcome is reported as “inactive”.
With `Cc1c(N)cc(N)cc1C(=O)O` the outcome was “inactive”.
